The nature of this experiment: HepG2 cell viability effects, profiling panel, calcein-AM fluorescence, 48 h, basal (AID 1164). Note: test concentration not given here. The following applies: higher = more signal.
On to `CCOc1cc(C(O)C2C=CC3C(=O)NC(=O)C3N2Nc2ccccn2)ccc1O` (stereo unspecified), for which the z-score is -0.506. Take `Cc1cc(C)c(C(O)C2C=CC3C(=O)N(c4ccccc4)C(=O)C3N2Nc2ccccc2)c(C)c1` (stereo unspecified): the z-score is 1.37. Then `CCCC=C(CCC)[C@@H](NS(=O)(=O)c1ccccc1)c1ccc(C(F)(F)F)cc1`, with -2.34; and `COCCCNC(=O)[C@@]1(Cc2ccccc2)COC(c2ccc(OCCCO)cc2)=N1`, with 1.02. Then `C[C@@]1([C@@H](NC(=O)c2cccs2)c2ccc(-c3ccccc3)cc2)C[C@H]1C1CCCCC1`, with -0.644.

For the compound `COc1ccc(C#Cc2ccc3c(c2)[C@]2(C(=O)N3)[C@H](c3ccc(OCCO)cc3)N3[C@H](c4ccccc4)[C@H](c4ccccc4)OC(=O)[C@H]3[C@@H]2C(=O)N2CCN(c3ncccn3)CC2)cc1`, the z-score was -0.646. The result for `CC(C)C[C@@H]1NC(=O)[C@@H]2C[C@H](C(=O)NCc3ccc(F)cc3)[C@H](c3ccc(O)cc3)N2C1=O` reads -1.03. The result for `CCCN1C(=O)[C@@H]2Cc3c([nH]c4ccccc34)[C@@H](c3cccc(O)c3)N2C1=O` reads -1.81.

In the case of `COC(=O)[C@@]1(Cc2ccc(OC)cc2)[C@H]2c3cc(C(=O)N4CCCC4)n(CCc4ccc(O)c(OC)c4)c3C[C@H]2CN1C(=O)c1ccccc1`, the z-score is -0.0475. The result for `C=CC[C@]1(C(=O)NCC(O)CO)N=C(c2ccc(OCCCO)cc2)O[C@H]1c1ccccc1N=[N+]=[N-]` (stereo partly specified) reads -0.735. The result for `COc1ccc([Si](C)(C)[C@@H]2[C@@H](CCO)O[C@]3(C(=O)N(Cc4ccc(N5C(=O)c6ccccc6Oc6ccccc65)cc4)c4ccccc43)[C@H]2C)cc1` reads -3.56.

The values are drawn from PubChem BioAssay.
